BAZ2B block: blocks human BAZ2B; Potency, µM (titrated, usually from 114 µM), without a hit: at the top dose activity change, negative = inhibition, usual class: inhibitors; AID 504333; Q9UIF8; AlphaScreen BAZ2B-H3K14Ac peptide displacement; 4.4% of 360,000 active; note: % is set by controls: 0 for no effect and ±100 for the full control effect; nearly all actives have a fitted effect of over 60% in size
Target sequence (Q9UIF8 whole entry, looked up): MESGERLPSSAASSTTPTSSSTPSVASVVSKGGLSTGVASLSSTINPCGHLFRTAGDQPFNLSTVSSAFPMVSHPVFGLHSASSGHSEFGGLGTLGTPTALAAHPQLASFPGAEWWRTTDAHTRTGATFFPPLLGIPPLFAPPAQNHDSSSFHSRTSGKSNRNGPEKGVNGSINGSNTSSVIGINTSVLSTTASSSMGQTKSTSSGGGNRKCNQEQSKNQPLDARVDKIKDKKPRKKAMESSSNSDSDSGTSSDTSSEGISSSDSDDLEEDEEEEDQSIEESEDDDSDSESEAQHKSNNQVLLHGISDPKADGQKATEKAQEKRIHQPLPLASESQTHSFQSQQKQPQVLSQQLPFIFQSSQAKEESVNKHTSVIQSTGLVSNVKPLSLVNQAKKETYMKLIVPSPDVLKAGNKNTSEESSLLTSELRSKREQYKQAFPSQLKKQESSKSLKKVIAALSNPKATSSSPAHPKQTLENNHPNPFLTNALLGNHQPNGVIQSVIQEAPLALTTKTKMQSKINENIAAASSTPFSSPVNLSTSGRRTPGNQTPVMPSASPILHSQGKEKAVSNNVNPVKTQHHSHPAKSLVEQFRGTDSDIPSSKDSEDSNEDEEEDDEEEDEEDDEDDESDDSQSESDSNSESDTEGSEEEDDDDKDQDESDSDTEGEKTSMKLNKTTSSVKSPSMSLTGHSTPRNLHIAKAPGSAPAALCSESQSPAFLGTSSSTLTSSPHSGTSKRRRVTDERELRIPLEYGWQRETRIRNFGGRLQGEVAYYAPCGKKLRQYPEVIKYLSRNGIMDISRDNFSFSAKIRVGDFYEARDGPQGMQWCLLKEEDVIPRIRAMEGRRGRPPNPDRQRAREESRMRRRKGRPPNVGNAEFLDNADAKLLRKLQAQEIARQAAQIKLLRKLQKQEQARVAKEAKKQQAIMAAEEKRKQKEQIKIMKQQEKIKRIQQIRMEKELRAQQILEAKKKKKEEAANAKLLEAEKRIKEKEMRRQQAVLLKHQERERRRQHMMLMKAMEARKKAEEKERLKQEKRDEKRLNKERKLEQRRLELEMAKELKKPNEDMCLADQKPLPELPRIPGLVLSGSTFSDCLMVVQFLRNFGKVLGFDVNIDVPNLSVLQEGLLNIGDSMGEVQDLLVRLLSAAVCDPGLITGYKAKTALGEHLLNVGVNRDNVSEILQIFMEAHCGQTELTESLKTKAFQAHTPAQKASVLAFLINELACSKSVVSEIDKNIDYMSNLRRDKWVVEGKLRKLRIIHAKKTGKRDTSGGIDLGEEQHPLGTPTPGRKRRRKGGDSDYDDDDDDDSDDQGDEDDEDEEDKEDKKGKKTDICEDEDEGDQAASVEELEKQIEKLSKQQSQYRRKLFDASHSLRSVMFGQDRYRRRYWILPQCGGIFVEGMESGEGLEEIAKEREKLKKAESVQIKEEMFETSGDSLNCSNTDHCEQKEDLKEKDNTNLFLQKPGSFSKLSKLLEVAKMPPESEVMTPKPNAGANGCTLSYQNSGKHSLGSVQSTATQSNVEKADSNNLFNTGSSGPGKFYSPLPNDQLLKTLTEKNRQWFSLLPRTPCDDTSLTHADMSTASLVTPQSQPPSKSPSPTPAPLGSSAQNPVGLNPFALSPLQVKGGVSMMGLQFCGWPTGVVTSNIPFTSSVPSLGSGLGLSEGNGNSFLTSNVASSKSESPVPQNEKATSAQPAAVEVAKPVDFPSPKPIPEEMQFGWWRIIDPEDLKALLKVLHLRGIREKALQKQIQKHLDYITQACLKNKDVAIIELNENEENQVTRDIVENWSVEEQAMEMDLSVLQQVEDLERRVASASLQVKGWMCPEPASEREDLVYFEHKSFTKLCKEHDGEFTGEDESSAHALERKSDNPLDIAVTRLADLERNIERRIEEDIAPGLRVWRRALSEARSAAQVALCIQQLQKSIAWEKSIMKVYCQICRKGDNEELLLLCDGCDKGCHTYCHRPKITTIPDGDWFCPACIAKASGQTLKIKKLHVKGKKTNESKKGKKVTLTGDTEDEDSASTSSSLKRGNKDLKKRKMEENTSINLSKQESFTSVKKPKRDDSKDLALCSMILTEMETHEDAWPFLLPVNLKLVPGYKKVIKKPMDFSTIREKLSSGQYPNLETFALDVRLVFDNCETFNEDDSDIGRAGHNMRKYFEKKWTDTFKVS
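Compounds, titrated to a top concentration of 110 uM, were incubated 30 min at room temperature with preformed BAZ2B/acetyl-K14 H3 peptide complex (50 nM each). Proximity signal was measured by AlphaScreen after 20 min with beads.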
JMJD2A Tudor inh: blocks the human JMJD2A Tudor domain; Potency, µM (doses to about 114 µM), for inactives: at the highest dose activity change, negative = inhibition, hits mostly inhibitors; 4.4% of 390,000 active; O75164; AlphaScreen JMJD2A-Tudor / H3K4me3 peptide binding; note: % is set by controls: 0 for no effect and ±100 for the full control effect; nearly all actives have a fitted effect of over 50% in size
L3MBTL1 inh: L3MBTL1 (human) inhibition | Q9Y468 | AlphaScreen L3MBTL1–H3K9me1 peptide binding | Potency, µM (series often up to 57.1 µM), inactives show at the highest dose activity, negative = inhibition, most hits filed as inhibitors | 0.66% of 230,000 active | AID 485360; note: % is set by controls: 0 for no effect and ±100 for the full control effect; nearly all actives have a fitted effect of over 60% in size
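First, the protein-peptide complex forms for 30 min at room temperature (L3MBTL1 50 nM, biotinylated H3K9me1 peptide 75 nM). Next, compounds are pin-transferred and incubated 30 min. Finally, AlphaScreen beads are added and read after 30 min.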
G9a inh: blocks human histone lysine methyltransferase G9a; Q96KQ7; G9a H3K9 monomethylation, AlphaScreen, 2 h; Potency, µM (doses to about 102 µM), for the others: at the top dose activity, negative = inhibition, most hits filed as inhibitors; 8.8% of 350,000 active; note: % is set by controls: 0 for no effect and ±100 for the full control effect; nearly all actives have a fitted effect of over 75% in size
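Chemiluminescent proximity detection of H3K9 monomethylation, read after 10 min bead incubation in the dark. Reaction: 20 nM G9a, 500 nM biotin-H3K9 peptide, 20 uM SAM cofactor, 2 h, room temperature, following 15 min enzyme-compound preincubation.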
HP1b chromo inh: inhibitors of HP1-beta chromodomain binding to methylated histone tails; AlphaScreen HP1-beta / biotin-H3K9me3 peptide binding; AID 540317; 0.56% of 390,000 active; Potency, µM (doses to about 114 µM), for the others: top-dose activity change, negative = inhibition, usual class: inhibitors; note: nearly all actives have a fitted effect of over 70% in size
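HP1-beta protein (50 nM final) preincubated 30 min at room temperature with biotinylated H3(1-18)K9me3 peptide (50 nM) in PBS pH 7.4, 0.01% Tween-20, then compound added for 30 min. AlphaScreen streptavidin donor/nickel chelate acceptor beads (10 ug/mL final), 30 min dark, luminescence read.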
An asterisk follows results filed as active; [ ] = another dose, or the depositor's remark. Sampled rows, rich in hits. Any-hit rate of the full collection: about 11%. Calls come from the whole dose curve; as a rule, active = well fitted inhibition curve with a large enough effect; inconclusive = small, poorly fitted or top-dose-only effect; inactive = no such curve, though single readings can be large or run the other way. Potency is the fitted concentration of half-maximal effect.

Screening COc1ccc2c(c1OC)C(=O)OC2CC(=O)c1ccc(O)c(O)c1 (stereo unspecified) returned BAZ2B block inconclusive, JMJD2A Tudor inh 5µM*, G9a inh 40µM* and HP1b chromo inh 2%.
`N#CCCCSc1ncccc1-c1nc2ccccc2[nH]1` gave BAZ2B block 3%, JMJD2A Tudor inh -8%, L3MBTL1 inh 1%, G9a inh 16µM* and HP1b chromo inh 42%.
Screening Nc1ccc(C(=O)OCC(=O)N2CCc3ccccc3C2)cc1[N+](=O)[O-] returned BAZ2B block -33%, JMJD2A Tudor inh -32%, L3MBTL1 inh -5%, G9a inh -48%[59 µM] and HP1b chromo inh 1%.
`COc1cc(/C=C/C(=O)OCC(=O)Nc2cc(S(=O)(=O)N3CCCCC3)ccc2C)ccc1O` gave BAZ2B block -25%, JMJD2A Tudor inh -29%, L3MBTL1 inh -7%, G9a inh -3%[59 µM] and HP1b chromo inh 6%.
For COc1cc(Cl)c(C)cc1NC(=O)CSc1cc(=O)n(C)c2cc(Cl)ccc12 the results were JMJD2A Tudor inh -17%, G9a inh 5%[59 µM] and HP1b chromo inh 33%.
For O=C(Nc1nnc(Cc2ccc(Cl)cc2)s1)C1CCCO1 (stereo unspecified) the results were BAZ2B block -22%, JMJD2A Tudor inh 1%, L3MBTL1 inh -2%, G9a inh 28µM* and HP1b chromo inh -12%.
For Cc1ccc(/C=C/C(=O)Nc2ccc(N(C)C)cc2)o1 the results were BAZ2B block 35µM*, JMJD2A Tudor inh 50µM*, L3MBTL1 inh -25%, G9a inh 4µM* and HP1b chromo inh inconclusive.
For Cc1ccc(OCC(=O)N(C)CC(=O)Nc2ccc(N3CCOCC3)cc2)cc1 the results were BAZ2B block -8%, JMJD2A Tudor inh -12%, L3MBTL1 inh 0%, G9a inh 4%[0.501 µM] and HP1b chromo inh 10%.
For O=C(NN1C(=O)CSC1=S)c1cccnc1 the results were BAZ2B block inconclusive, JMJD2A Tudor inh inconclusive, G9a inh 50µM* and HP1b chromo inh 12%.
Screening COc1ccc(/C=C2\Oc3cc(OCC(N)=O)ccc3C2=O)cc1OC returned BAZ2B block 2%, JMJD2A Tudor inh -12%, G9a inh -9% and HP1b chromo inh 37%.
`O=C1CCCC2=C1C(c1ccc(Br)cc1)c1c([nH]c(=S)[nH]c1=O)N2` (stereo unspecified) gave BAZ2B block inconclusive, JMJD2A Tudor inh 40µM*, L3MBTL1 inh -16%, G9a inh 0.79µM* and HP1b chromo inh -24%.
Screening Cc1ccc(C)c(-n2nnnc2SCC(=O)c2ccc3c(c2)NC(=O)CO3)c1 returned BAZ2B block inconclusive, JMJD2A Tudor inh -15%[57.1 µM], L3MBTL1 inh 1%, G9a inh 50µM* and HP1b chromo inh 39%.
Clc1ccc(C2CC(c3ccco3)n3ncnc3N2)cc1Cl (stereo unspecified) was read as BAZ2B block -31%, JMJD2A Tudor inh -15%, L3MBTL1 inh -7%[11.4 µM], G9a inh 11µM* and HP1b chromo inh 11%.
For Cc1ccccc1C(=O)Nc1cccc(C(=O)N/N=C/c2cc(Cl)cc([N+](=O)[O-])c2O)c1 the results were BAZ2B block 22µM*, JMJD2A Tudor inh 50µM*, G9a inh 32µM* and HP1b chromo inh inconclusive.
Screening Cc1[nH]c2ccccc2c1SCCNC(=O)c1ccc(F)cc1 returned BAZ2B block -23%, JMJD2A Tudor inh inconclusive, G9a inh -3%[59 µM] and HP1b chromo inh 14%.
Screening Cc1nc(NC(=O)c2csc3ccccc23)sc1C returned BAZ2B block -33%, JMJD2A Tudor inh -2%, L3MBTL1 inh -2%, G9a inh 45µM* and HP1b chromo inh 17%.
Screening O=C(NCc1ccccc1F)C(=O)NCC(c1cccs1)S(=O)(=O)c1cccs1 (stereo unspecified) returned BAZ2B block -13%, JMJD2A Tudor inh -3%, G9a inh 23%[59 µM] and HP1b chromo inh 9%.
Screening COc1ccc(CN2CC(=O)N(c3cc(Cl)ccc3C)C2=S)cc1OC returned BAZ2B block 4%, JMJD2A Tudor inh -31%, G9a inh 71µM* and HP1b chromo inh 7%.
CCOc1ccccc1NC(=O)C1CCN(S(=O)(=O)c2ccc3c(c2)CCCN3C(C)=O)CC1 was read as BAZ2B block 5%, JMJD2A Tudor inh -14%, G9a inh 11%[59 µM] and HP1b chromo inh 14%[57 µM].
COc1cccc(-c2nn[nH]n2)c1O was read as BAZ2B block 56µM*, JMJD2A Tudor inh inconclusive, L3MBTL1 inh 8%, G9a inh 3.5µM* and HP1b chromo inh 27%.
For Cc1ccccc1-c1nc(CN2CCN(C(=O)c3ccco3)CC2)c(C)o1 the results were BAZ2B block -22%, JMJD2A Tudor inh -30%, G9a inh 50µM* and HP1b chromo inh 25%.
`COC(=O)COc1ccc2c(c1)O/C(=C\c1cccc([N+](=O)[O-])c1)C2=O` gave BAZ2B block -1%, JMJD2A Tudor inh -11%, G9a inh 17% and HP1b chromo inh 22%.
For CN1CCN(c2oc(-c3ccccc3Cl)nc2S(=O)(=O)c2ccccc2)CC1 the results were BAZ2B block -32%, JMJD2A Tudor inh inconclusive, G9a inh inconclusive and HP1b chromo inh inconclusive.
Screening COc1cc2cc(CNc3ccccc3)c(=O)n(CC(=O)Nc3ccccc3)c2cc1OC returned BAZ2B block 1%, JMJD2A Tudor inh -6%, G9a inh -45%[59 µM] and HP1b chromo inh -15%.
For O=C(C1COc2ccccc2O1)N1CCN(c2nc3ccc(F)cc3s2)CC1 (stereo unspecified) the results were BAZ2B block -16%, JMJD2A Tudor inh -12%, G9a inh 11%[59 µM] and HP1b chromo inh -6%.
Screening Nn1cnnc1N/N=C/c1ccc(Cl)c([N+](=O)[O-])c1 returned BAZ2B block -28%, JMJD2A Tudor inh inconclusive, L3MBTL1 inh -18%, G9a inh 45µM* and HP1b chromo inh 35%.
For O=C(CN1N=C(c2ccc(Cl)cc2)CCC1=O)NCc1ccc(F)cc1 the results were BAZ2B block 2%, JMJD2A Tudor inh -13%, G9a inh 5%[59 µM] and HP1b chromo inh 16%.
Cc1ccc(S(=O)(=O)Nc2c(NC3CCCCC3)c3ccccc3oc2=O)cc1C was read as BAZ2B block 0%, JMJD2A Tudor inh -13% and HP1b chromo inh 13%[57 µM].
